From PubChem BioAssay AID1700 (The Scripps Research Institute Molecular Screening Center, 2009)
In all, about 290,000 compounds went through this assay and about 670 (0.23%) were called active.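 Rule for the calls: active = inhibition above a per-plate limit of that plate's mean compound inhibition plus 3 SD (cut at about 60% in these data); inactive = the rest.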 This excerpt belongs to a sample that is enriched for actives.

Experiment: KLF5 expression inhibitors, primary screen, DLD-1 cells, luminescence (AID 1700);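 note: 0% = DMSO wells and 100% = LY294002 at 200 µM; higher means less KLF5 promoter-driven luciferase light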
Conditions: DLD-1 KLF5 promoter-luciferase reporter, at 5 µM, hits give high values

Row | Compound | inhibition
1 | O=C1NC(=O)C(CCc2ccccn2)(Cc2cccc(Cl)c2Cl)C(=O)N1c1ccc(Br)cc1 (stereo not given) | -5.72% (inactive)
2 | CCN(CC)c1ccc([N+](=O)[O-])c2cccnc12 | -21% (inactive)
3 | COc1cc2nc(N3CCN(C(=O)[C@@H]4CCCO4)CC3)nc(N)c2cc1OC | -16.5% (inactive)
4 | CCCCCCCCCCCCn1ccc(=N)cc1 | 75.9% (active)
5 | COc1ccc(N2C(=O)/C(=C/c3ccco3)C(=O)NC2=S)cc1 | -5.05% (inactive)
